Test results as given in PubChem BioAssay (NCI).
Compounds without any hit were thinned out: in the full panel of roughly 79,000, 15% have a hit. Activity calls are given as the source filed them. No stated cut-off is given here; in the data, active means growth inhibition above about 70%; inactive means the rest.

How the values were obtained:
[1] = NCI Yeast Anticancer Drug Screen. Data for the rad52 strain (AID 147);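 further: 0% = growth of vehicle-treated control cultures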; settings: S. cerevisiae rad52 mutant growth inhibition, hits give high values
Method in brief: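 Growth of repair-deficient yeast cells was compared between compound-treated and vehicle-treated cultures to give percent inhibition.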

[2] = NCI Yeast Anticancer Drug Screen. Data for the wt1 strain (AID 149);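 further: 0% = growth of vehicle-treated wt1 cultures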; settings: S. cerevisiae wt1 strain (SPY 50644) growth inhibition, hits give high values
Method in brief: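 wt1 strain grown with compound or vehicle; inhibition taken from the growth difference.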

[3] = NCI Yeast Anticancer Drug Screen. Data for the rad50EPP+ strain (AID 151);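 further: 0% = growth of vehicle-treated control cultures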; settings: S. cerevisiae rad50 mutant strain, hits give high values
Method in brief: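 Measured: growth inhibition of rad50EPP+ yeast. Reference: vehicle-treated controls. Screen uses strains with defined genetic alterations in DNA damage repair or cell cycle control.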

[4] = NCI Yeast Anticancer Drug Screen. Data for the mgt1 strain (AID 153); settings: S. cerevisiae mgt1 mutant growth inhibition, hits give high values
Method in brief: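 Compounds were applied to mgt1 mutant yeast, and growth was then compared against vehicle-treated control cultures to give percent inhibition.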

[5] = NCI Yeast Anticancer Drug Screen. Data for the rad50 strain (AID 155);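 further: 0% = growth of vehicle-only cultures of the same strain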; settings: S. cerevisiae rad50 strain growth inhibition, hits give high values
Method in brief: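 DNA repair mutant yeast, compound exposure, growth read-out; inhibition is taken relative to vehicle.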

[6] = NCI Yeast Anticancer Drug Screen. Data for the mec2-1 strain (AID 157); settings: S. cerevisiae mec2-1 strain, hits give high values
Method in brief: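 Compounds were applied to mec2-1 yeast cells. Their growth was then compared with that of vehicle-treated cultures to give growth inhibition.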

[7] = NCI Yeast Anticancer Drug Screen. Data for the rad14 strain (AID 159);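 further: 0% = growth of vehicle-treated control cultures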; settings: S. cerevisiae rad14 strain growth inhibition, hits give high values
Method in brief: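 DNA repair-defective yeast, compound-exposed; % growth inhibition derived by comparison with vehicle-treated controls.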

[8] = NCI Yeast Anticancer Drug Screen. Data for the sgs1 mgt1 strain (AID 161);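 further: 0% = growth of cultures given vehicle only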; settings: S. cerevisiae sgs1 mgt1 strain, hits give high values
Method in brief: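 This yeast growth screen uses a strain with defined DNA-repair lesions; compound-treated growth is compared with vehicle-treated growth.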

[9] = NCI Yeast Anticancer Drug Screen. Data for the CLN2oe strain (AID 163);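 further: 0% = growth of vehicle-only control cultures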; settings: S. cerevisiae CLN2oe strain, hits give high values
Method in brief: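 Cells of an engineered yeast line with disturbed cell-cycle regulation are treated with compound. Inhibition of growth is then calculated relative to the vehicle-treated reference.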

[10] = NCI Yeast Anticancer Drug Screen. Data for the cln2 rad14 strain (AID 165);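 further: 0% = growth equal to vehicle treated cultures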; settings: S. cerevisiae cln2 rad14 strain, hits give high values
Method in brief: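 Strain: cln2 rad14 yeast, altered in cell cycle control and DNA damage repair. Read-out: growth inhibition vs vehicle.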

[11] = NCI Yeast Anticancer Drug Screen. Data for the bub3 strain (AID 167); settings: S. cerevisiae bub3 mutant strain, hits give high values
Method in brief: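 In this screen, a yeast mutant lacking normal mitotic checkpoint function is challenged with compound. Relative growth versus vehicle gives the inhibition value.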

[12] = NCI Yeast Anticancer Drug Screen. Data for the wt2 strain (AID 169);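 further: 0% = growth of vehicle-treated yeast cultures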; settings: S. cerevisiae wt2 strain growth inhibition, hits give high values
Method in brief: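 Growth of compound-treated yeast is measured and expressed as inhibition relative to vehicle-only controls.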

[13] = NCI Yeast Anticancer Drug Screen. Data for the sgs1 strain (AID 173);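 further: 0% = growth of vehicle-only control cultures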; settings: S. cerevisiae sgs1 mutant, hits give high values
Method in brief: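 Strain with an altered DNA repair or cell cycle pathway exposed to compound. Growth then measured. Value = inhibition versus vehicle control.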

[14] = NCI Yeast Anticancer Drug Screen. Data for the mlh1 rad18 strain (AID 175); settings: S. cerevisiae mlh1 rad18 strain growth inhibition, hits give high values
Method in brief: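 A repair-deficient yeast strain is exposed to test compound, and growth is scored relative to vehicle-treated controls.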

[15] = NCI Yeast Anticancer Drug Screen. Data for the rad18 strain (AID 177); settings: S. cerevisiae rad18 mutant growth inhibition, hits give high values
Method in brief: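 DNA-repair-defective yeast; compound treatment; growth inhibition scored against vehicle.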

[16] = at 5.0 µM (retest, dose inferred, filed as 0.5)
[17] = at 50.0 µM (retest, dose inferred, filed as 5.0)

Measured: growth inhibition

CC(=O)CC(c1ccccc1)c1c(O)c2ccccc2oc1=O (stereo unspecified)
active: [1]; at 100.0 µM 75% | [4]; at 100.0 µM 83% | [5]; [16] 70% | [5]; [17] 95% | [5]; at 100.0 µM 76% | [6]; [17] 97% | [8]; [17] 89% | [9]; at 100.0 µM 70% | [10]; [17] 90% | [11]; [17] 86% | [11]; at 100.0 µM 79% | [12]; at 100.0 µM 77% | [13]; at 100.0 µM 84% | [14]; [17] 99% | [15]; at 100.0 µM 78%
inactive: [1]; at 1.2 µM 5% | [1]; at 3.7 µM -1% | [1]; at 11.0 µM -4% | [1]; at 33.0 µM 16% | [2]; at 1.2 µM -10% | [2]; at 3.7 µM -10% | [2]; at 11.0 µM -12% | [2]; at 33.0 µM 10% | [2]; at 100.0 µM 64% | [3]; at 1.2 µM 15% | [3]; at 3.7 µM 4% | [3]; at 11.0 µM -3% | [3]; at 33.0 µM -4% | [3]; at 100.0 µM -16% | [4]; at 1.2 µM 13% | [4]; at 3.7 µM 4% | [4]; at 11.0 µM 14% | [4]; at 33.0 µM 44% | [5]; at 1.2 µM 6% | [5]; at 3.7 µM 5% | [5]; at 11.0 µM 6% | [5]; at 33.0 µM 20% | [5]; at 50.0 µM 46.8% | [6]; at 1.2 µM -9% | [6]; at 3.7 µM -9% | [6]; [16] 61% | [6]; at 11.0 µM -4% | [6]; at 33.0 µM 12% | [6]; at 50.0 µM 31.5% | [6]; at 100.0 µM 67% | [7]; at 1.2 µM -4% | [7]; at 3.7 µM 0% | [7]; at 11.0 µM -8% | [7]; at 33.0 µM 19% | [7]; at 100.0 µM 68% | [8]; [16] -1% | [8]; at 50.0 µM 55.4% | [9]; at 1.2 µM 17% | [9]; at 3.7 µM 22% | [9]; at 11.0 µM 6% | [9]; at 33.0 µM 39% | [10]; [16] 22% | [10]; at 50.0 µM 54.6% | [11]; at 1.2 µM 11% | [11]; at 3.7 µM 13% | [11]; [16] 29% | [11]; at 11.0 µM 14% | [11]; at 33.0 µM 45% | [11]; at 50.0 µM 62.1% | [12]; at 1.2 µM -20% | [12]; at 3.7 µM -9% | [12]; at 11.0 µM -13% | [12]; at 33.0 µM 11% | [13]; at 1.2 µM 11% | [13]; at 3.7 µM 14% | [13]; at 11.0 µM 7% | [13]; at 33.0 µM 42% | [14]; [16] 32% | [14]; at 50.0 µM 44.5% | [15]; at 1.2 µM -12% | [15]; at 3.7 µM 1% | [15]; at 11.0 µM 11% | [15]; at 33.0 µM 27%

CCCCCCNCCCNc1c2cc(OC)ccc2nc2cccc([N+](=O)[O-])c12
inactive: [1]; at 1.2 µM 8% | [1]; at 3.7 µM 25% | [2]; at 1.2 µM 1% | [2]; at 3.7 µM 1% | [2]; at 11.0 µM 9% | [2]; at 33.0 µM 59% | [3]; at 1.2 µM 2% | [3]; at 3.7 µM 5% | [3]; at 11.0 µM 20% | [3]; at 33.0 µM 60% | [4]; at 1.2 µM 0% | [4]; at 3.7 µM 0% | [4]; at 11.0 µM 10% | [5]; at 1.2 µM 5% | [5]; at 3.7 µM 15% | [5]; [16] 35% | [5]; at 11.0 µM 66% | [6]; at 1.2 µM -1% | [6]; at 3.7 µM 4% | [6]; [16] 9% | [7]; at 1.2 µM 7% | [7]; at 3.7 µM 55% | [9]; at 1.2 µM -8% | [9]; at 3.7 µM -13% | [9]; at 11.0 µM -9% | [9]; at 33.0 µM 53% | [11]; at 1.2 µM -6% | [11]; at 3.7 µM -13% | [11]; [16] -3% | [11]; at 11.0 µM -18% | [11]; at 33.0 µM 34% | [13]; at 1.2 µM 21% | [13]; at 3.7 µM 65%
active: [1]; at 11.0 µM 73% | [1]; at 33.0 µM 93% | [1]; at 100.0 µM 97% | [2]; at 100.0 µM 96% | [3]; at 100.0 µM 92% | [4]; at 33.0 µM 81% | [4]; at 100.0 µM 98% | [5]; at 33.0 µM 92% | [5]; [17] 97% | [5]; at 50.0 µM 94.6% | [5]; at 100.0 µM 96% | [6]; at 11.0 µM 73% | [6]; at 33.0 µM 94% | [6]; [17] 98% | [6]; at 50.0 µM 96.4% | [6]; at 100.0 µM 99% | [7]; at 11.0 µM 96% | [7]; at 33.0 µM 99% | [7]; at 100.0 µM 99% | [8]; [16] 88% | [8]; [17] 97% | [8]; at 50.0 µM 95.7% | [9]; at 100.0 µM 96% | [10]; [16] 77% | [10]; [17] 99% | [10]; at 50.0 µM 98.8% | [11]; [17] 96% | [11]; at 50.0 µM 92.7% | [11]; at 100.0 µM 95% | [13]; at 11.0 µM 88% | [13]; at 33.0 µM 95% | [13]; at 100.0 µM 98% | [14]; [16] 73% | [14]; [17] 97% | [14]; at 50.0 µM 97.2% | [15]; at 1.2 µM 89% | [15]; at 3.7 µM 93% | [15]; at 11.0 µM 93% | [15]; at 33.0 µM 95% | [15]; at 100.0 µM 98%
